# Screening data (PubChem)
# D1 antag – human D1 dopamine receptor antagonism; P21728; HEK293 TREx D1 cells, calcium flux, dopamine EC80; stronger effect = lower value; activity change, negative = inhibition, % at 10 µM; 360,000 compounds, 3.2% hits; AID 504652; in the data active means activity change below about -30%; further: on the % scale 0 is the no-effect control and ±100 the full control effect
# Target sequence (P21728 whole entry, looked up): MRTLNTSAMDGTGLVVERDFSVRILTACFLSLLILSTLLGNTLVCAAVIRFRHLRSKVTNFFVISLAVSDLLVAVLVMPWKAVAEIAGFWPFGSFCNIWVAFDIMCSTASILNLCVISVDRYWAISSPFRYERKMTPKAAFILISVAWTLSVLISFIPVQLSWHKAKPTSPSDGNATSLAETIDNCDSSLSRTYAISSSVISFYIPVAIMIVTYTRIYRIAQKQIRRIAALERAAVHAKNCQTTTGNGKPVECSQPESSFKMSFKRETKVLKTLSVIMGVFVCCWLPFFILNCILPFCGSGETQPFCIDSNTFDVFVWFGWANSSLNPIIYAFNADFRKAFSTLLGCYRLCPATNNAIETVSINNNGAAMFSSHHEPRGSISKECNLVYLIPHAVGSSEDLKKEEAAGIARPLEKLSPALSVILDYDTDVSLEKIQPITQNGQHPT
#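 Tetracycline-induced HEK293 T-REx cells with force-coupled D1 receptor were loaded with a no-wash calcium dye. Compound was added after a 10 s baseline and read kinetically for 180 s; EC80 dopamine was then added and calcium flux followed another 180 s.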
# TRHR ag – activates the human TRH receptor. P34981. TRHR cells, calcium flux fluo-8, FDSS agonist mode. activation, % at 2 µM. 360,000 compounds, 0.18% hits; further: 0% is about no effect
#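 Steps: seed TRHR cells overnight; add fluo-8 no-wash Ca dye, RT 30 min–1.5 h; record 10 s baseline; pin-transfer compounds; monitor fluorescence 1 cycle/s for the agonist window. Calcium increases flag candidate agonists.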
# TRHR PAM – allosterically enhances the human TRH receptor; enhancement, % at 2 µM; AID 493056; 360,000 compounds, 0.66% hits; TRHR cells, fluo-8 calcium fluorescence, EC20 TRH enhancement; P34981; in the data active means enhancement above about 30%; further: 0% is about no effect
#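 TRHR-expressing cells loaded with fluo-8 calcium dye were read kinetically (ex 480/em 530) during compound addition, then stimulated with an EC20 of TRH (10 nM final). Enhancement of the Gq-mediated intracellular calcium response was scored.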
# LDHA inh – inhibitors of human lactate dehydrogenase A | 480,000 compounds, 0.15% hits | AID 1347041 | purified LDHA, NADH/diaphorase-resazurin fluorescence; stronger effect = lower value | P00338 | activity change, % (values are at about 110 or 230 µM); in the data active means activity change below about -30%;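 further: plate controls were DMSO wells for no effect and wells without enzyme for full effect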
#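 Resorufin fluorescence (ex540/em590), read at 0 and 20 min after diaphorase/resazurin addition, reports the NADH left after a 5 min room-temperature reaction of 2 nM human LDH5 with 0.06 mM NADH and 0.2 mM pyruvate.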
# D1 PAM – human D1 dopamine receptor positive modulation. P21728. HEK293 TREx D1 cells, calcium flux, dopamine EC20 potentiation. potentiation, % at 10 µM. 360,000 compounds, 0.036% hits. AID 504651; in the data active means potentiation above about 30%; further: 0% is about no effect
# D1 ag – agonists of human D1 dopamine receptor. P21728. HEK293 T-REx D1 cells, calcium flux, agonist mode. activation, % at 2 µM. 360,000 compounds, 1% hits. AID 504660; further: 0% is about no effect
#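 Inducible HEK293 T-REx D1 cells, force-coupled to calcium signalling, were plated at 4000 cells/well with tetracycline and held overnight at 30 C. After no-wash calcium dye loading, compound-evoked calcium rise over 180 s flagged agonists.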
# * = called active by the depositor; / = no result given; ! = not active in a repeat. An excerpt weighted towards active compounds, which were near 3.6% of everything screened. Unless noted, no stated cut-off is given here; in the data, active means activation above about 30%; inactive means the rest.
SMILES,D1 antag,TRHR ag,TRHR PAM,LDHA inh,D1 PAM,D1 ag
CC1=Nc2ccccc2/C1=C/c1nc(-c2ccc(C)s2)oc1O,-18,17,-8,-1,-4,73*
CC(=O)c1ccc(C(=O)NC(C)c2ccc(OC(F)F)cc2)s1 (stereo unspecified),/,/,/,9,/,/
O=c1c(O)c(-c2cccs2)oc2ccc(Cl)cc12,53,168*,77*,9,-14,385*
CCc1nn2c(=O)cc(CN(C)C3CCCCC3)nc2s1,/,/,/,-2,/,/
CNC(=O)C1CC(=O)N(Cc2ccc3c(c2)OCO3)C(=Nc2ccc(OC)cc2)S1 (stereo unspecified),-30*,-1,17,-1,-6,10
OCC(O)C(O)C(O)C(O)C1NCCS1 (stereo unspecified),-18,0,-3,-8,3,0
Cc1ccc(NC(=O)C2CCCN(S(=O)(=O)c3c(C)n[nH]c3C)C2)cc1Cl (stereo unspecified),6,3,-7,-1,2,36*
Cc1ccc2cc(CN(CC3CCCO3)C(=S)NCc3ccco3)c(=O)[nH]c2c1C (stereo unspecified),2,1,34*,-7,-12,3
O=C(O)c1ccc(NS(=O)(=O)c2ccc(Cl)c(Cl)c2)cc1O,-31*,0,-5,-3,-6,2
CCc1nn(C(CC)C(=O)NCc2ccccc2C)c(=O)c2cc3oc(C)cc3n12 (stereo unspecified),/,/,/,-1,/,/
COc1ccccc1COCC(O)Cn1nc(-c2ccccc2)c2ccccc2c1=O (stereo unspecified),/,/,/,-1,/,/
CCCN(CCC)CCNC(=O)C1CCN(c2nc3ccc(CC)cc3s2)CC1,-30*,2,-5,-4,6,90*
NC(=S)N/N=C/c1ccc(C(F)(F)F)cc1,-22,-1,8,-3,-2,0
Cc1ccc2nc(-c3ccc(NC(=S)NC4CC(C)(C)NC(C)(C)C4)cc3)sc2c1,-3,0,1,0,-3,41*
CCc1cccc(NC(=O)CN2CCCN(Cc3cccc(C)c3)S2(=O)=O)c1,-1,-1,4,1,1,5
CCOC(=O)c1nn(-c2ccc(C)cc2)c(=O)cc1OCC(=O)Nc1cc(C)ccc1OC,-42*,0,10,-1,-6,5
O=C(c1cccc(Cl)c1)N1CCN(Cc2ccc3c(c2)OCO3)CC1,-3,0,0,-1,-3,2
CCOC(=O)C1=C(C)N=c2s/c(=C/c3ccc(OCC(=O)O)cc3)c(=O)n2C1c1ccc(F)cc1 (stereo unspecified),-13,1,-5,-1,-6,2
CN(C(=O)CNC(=O)NC(Cc1c[nH]c2ccccc12)C(=O)O)c1ccccc1 (stereo unspecified),/,/,/,-14,/,/
O=C(CC1CCCC1)N1CCN(S(=O)(=O)c2ccc(F)cc2)CC1,14,0,3,-4,/,7
CC(=O)OC1COC(N2CCc3ccccc32)C(OC(C)=O)C1OC(C)=O (stereo unspecified),8,0,36*,-1,1,1
Cc1ccc(CN2COc3c(Cl)cc4c(-c5ccccc5)cc(=O)oc4c3C2)cc1,-32*,3,4,2,-1,6
Cc1ccc2nc3c(cc(C(=O)NCc4ccco4)c(=N)n3C3CCCC3)c(=O)n2c1,9,8,-1,/,/,39*
Cc1ccc(C)c(Cn2nnc(C(=O)NCc3ccccc3)c2N)c1,-6,0,21,-7,-1,41*
Cc1cc(=O)n(Cc2ccccc2)c2c1c(C)nn2C,-12,0,12,2,-5,5
SMILES,D1 antag,TRHR ag,TRHR PAM,LDHA inh,D1 PAM,D1 ag
Cc1ccc(NS(=O)(=O)c2cc(C(=O)N3CCCC3)ccc2C)cc1C,2,-1,-1,-7,-4,1
CCCCCCOc1ccc(NC(=O)CC2C(=O)N(CC)C(=S)N2Cc2ccco2)cc1 (stereo unspecified),-40*,0,-6,3,-4,8
O=C(CN1CCOCC1)Nc1cc(C(F)(F)F)ccc1Cl,1,-2,-2,-2,-3,3
Cc1ccc(C)c2c1c1ccccc1n2C,12,0,31*,6,-4,0
CCCCCCc1cc2cc(-c3nnc(-c4cccc(Cl)c4)o3)c(=O)oc2cc1O,-2,72*,-2,-6,-2,129*
CCOc1ccc(CCNC(=O)CS(=O)(=O)Cc2nc(-c3ccc(OC)cc3)oc2C)cc1,0,0,40*!,-10,-1,19
CCN(CC)S(=O)(=O)c1ccc(CNC(=O)c2ccccc2OCc2cn3ccccc3n2)cc1,/,/,/,1,/,/
N#Cc1ccc(C(=O)NCc2ccc3c(c2)CCN3C(=O)c2ccc(F)cc2)cc1,-33*,0,-6,-1,-4,14
O=C(NCCS(=O)(=O)N1CCN(c2ccccc2F)CC1)c1ccc(C(F)(F)F)cc1,/,/,/,5,/,/
CCOC(=O)CN(c1ccccn1)S(=O)(=O)c1ccccc1,10,1,-1,-4,4,3
Cc1ccc(C(=O)/C=C/c2cn(CC(O)CN3CCCCCC3)c3ccccc23)cc1 (stereo unspecified),-24,4,5,-5,-3,59*
O=[N+]([O-])c1ccc(S(=O)(=O)c2ccccc2)nc1,-40*,-1,-7,6,-14,0
CC(=O)c1c(C)oc2c(Br)cc(NS(=O)(=O)c3ccc(Br)cc3)cc12,-47*,0,-1,7,-8,4
c1cc2c(cc1C1CCCCC1)c1c3n2CCCNC3CCC1 (stereo unspecified),-7,-1,-2,0,18,122*
CSc1ccc(CN2CCN(C(C)C)C(CCO)C2)cc1 (stereo unspecified),-35*,-1,-3,-8,0,0
COc1ccc(NCc2cccn2-c2nnc(N3CCCCC3)s2)cc1OC,-6,-1,-11,19,0,2
O=c1c2ccccc2nc(CSc2nnnn2-c2ccccc2)n1-c1ccccc1Cl,-35*,0,-1,-4,-1,3
Cc1ccc(CS(=O)Cc2ccccc2F)cc1 (stereo unspecified),/,/,/,-2,/,/
N#C/C(=C(\O)c1cc(Cl)sc1Cl)c1nc2ccccc2[nH]1,-19,-1,4,-4,-7,35*
COc1ccc(Nc2nc(N3CCCC3)c3ccccc3n2)cc1,-51*,-1,7,-1,-21,6
CCN(CC)c1ccc(NC(=O)CN2CCN(c3ccc(F)cc3)CC2)cc1,-17,0,1,0,1,0
CCOc1ccc(CCNC(=O)c2ccc3c(=O)[nH]c4c(C(=O)NC(C)C)sc(=S)n4c3c2)cc1,-29,0,-2,-7,-6,2
COc1ccc(OCC(=O)Nc2cc(S(=O)(=O)N3CCCC3)ccc2Cl)cc1,13,1,10,-3,-4,10
CCC(C(=O)Nc1cc(OC)cc(OC)c1)n1c(=O)[nH]c2ccccc2c1=O (stereo unspecified),/,/,/,-3,/,/
O=C(O)CCc1ccc(-c2ccc(Br)cc2)n1-c1ccc(O)cc1,2,-1,0,10,0,0
CCOc1cc(CNCCCN2CCOCC2)cc(Br)c1OCc1ccccc1Cl,-12,2,11,-9,0,67*
